# GCN5L2 inh: blocks human GCN5L2 histone acetyltransferase; Potency, µM (series often up to 58.9 µM), for the others: top-dose activity change, negative = inhibition, usual class: inhibitors; GCN5L2 HAT assay, ThioGlo1 CoA-SH fluorescence; hit rate 0.21% among 390,000; note: % is set by controls: 0 for no effect and ±100 for the full control effect
#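 Preincubate 20nM GCN5L2 with compound 15 min, RT → add 50uM ThioGlo1 + 75uM H3(1-25) + 70uM acetyl-CoA → read fluorescence 0 and 20 min. Primary qHTS; fluorescent artifacts likely.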
# PLK1 PBD block: inhibitors of human PLK1 polo-box domain binding; Potency, µM, for inactives: max response, negative = inhibition, hits mostly inhibitors; AID 720504; hit rate 2.8% among 360,000; Plk1 PBD binding of FITC phosphopeptide, fluorescence polarization; P53350; note: series mostly up to about 57 µM; % is set by controls: 0 for no effect and ±100 for the full control effect; nearly all actives have a fitted effect of over 65% in size
# USP1-UAF1 inh: blocks the human USP1/UAF1 deubiquitinase complex; O94782; recombinant USP1/UAF1, Ub-Rhodamine cleavage fluorescence; Potency, µM (top dose mostly 57.1 µM), for inactives: top-dose activity change, negative = inhibition, actives largely listed as inhibitors; hit rate 0.23% among 390,000; note: % is set by controls: 0 for no effect and ±100 for the full control effect; nearly all actives have a fitted effect of over 60% in size
# Target sequence (O94782 whole entry, looked up): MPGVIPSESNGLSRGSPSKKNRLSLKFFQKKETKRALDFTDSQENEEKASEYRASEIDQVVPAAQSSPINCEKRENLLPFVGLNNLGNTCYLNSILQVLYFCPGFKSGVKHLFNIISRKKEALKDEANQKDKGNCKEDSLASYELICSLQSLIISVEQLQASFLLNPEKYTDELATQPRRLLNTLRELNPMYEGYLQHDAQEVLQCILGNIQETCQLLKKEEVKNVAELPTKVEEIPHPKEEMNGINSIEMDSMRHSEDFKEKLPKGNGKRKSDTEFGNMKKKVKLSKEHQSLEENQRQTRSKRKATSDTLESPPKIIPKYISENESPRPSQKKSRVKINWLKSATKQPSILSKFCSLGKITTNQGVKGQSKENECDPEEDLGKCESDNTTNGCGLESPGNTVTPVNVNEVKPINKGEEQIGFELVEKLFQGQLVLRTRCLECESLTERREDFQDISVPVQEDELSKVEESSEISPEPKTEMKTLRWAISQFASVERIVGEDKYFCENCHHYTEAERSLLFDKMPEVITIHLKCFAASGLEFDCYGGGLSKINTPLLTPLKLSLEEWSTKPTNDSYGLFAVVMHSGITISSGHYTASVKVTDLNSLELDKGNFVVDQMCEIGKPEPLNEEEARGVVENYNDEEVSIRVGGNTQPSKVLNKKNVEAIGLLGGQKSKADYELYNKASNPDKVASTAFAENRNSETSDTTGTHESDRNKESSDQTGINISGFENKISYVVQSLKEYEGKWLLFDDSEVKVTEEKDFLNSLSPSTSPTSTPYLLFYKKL
#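 High-throughput fluorogenic screen: 1nM USP1/UAF1 complex, Ub-Rho substrate 150nM final, 50mM HEPES pH 7.8 with 0.5mM EDTA, 0.1 mg/ml BSA, 1mM TCEP and 0.01% Tween-20.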
# TSG101-PTAP inh: blocks PTAP/TSG101 interaction to inhibit HIV-1 budding; Fluorescence polarization, FITC-PTAP peptide / Tsg101 binding; 340,000 tested, under 10 active; Potency, µM (highest dose often 115 µM), inactives show at the highest dose activity change, negative = inhibition, usual class: inhibitors; Q99816; active = well fitted inhibition curve with a large enough effect in the main read-out, with a control signal flat, not every such curve was filed as active; inconclusive = small, poorly fitted or top-dose-only effect, or effect the other way, or a change in a side signal; inactive = no such curve, though single readings can be large or run the other way; note: % of control where 0% means no effect
#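 FP read-out: FITC-PTAP peptide, 50 nM final, binding Tsg101 binding domain, 10 uM final; 20 min, r.t.; 10 mM HEPES pH 7.5, 0.15 M NaCl, 0.01% Tween 20, 3 mM EDTA, 0.1 mM TCEP.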
# VDR inhibitor: inhibitors of human vitamin D receptor | P11473 | VDR-SRC2-3 peptide fluorescence polarization, 2 h | Potency, µM, for the others: max response, negative = inhibition, hits mostly inhibitors | hit rate 0.93% among 400,000 | AID 504847; note: % is set by controls: 0 for no effect and ±100 for the full control effect
#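 After 23 nl compound addition and a short centrifugation, plates sat for 2 hours at ambient temperature; polarization of fluorescence then indicated loss of VDR binding to peptide SRC2-3.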
# * hit, by the source's call; ? = inconclusive; · = no result shown; [ ] = remark or other dose. An excerpt weighted towards active compounds, which were near 3% of everything screened. Unless noted, calls come from the whole dose curve; as a rule, active = well fitted curve in the direction sought with a large enough effect; inconclusive = small, poorly fitted or top-dose-only effect, or another doubt; inactive = no such curve, though single readings can be large; an effect the other way counts as inactive or inconclusive. Potency is the fitted concentration of half-maximal effect.
SMILES,GCN5L2 inh,PLK1 PBD block,USP1-UAF1 inh,TSG101-PTAP inh,VDR inhibitor
CCOC(=O)C(SP(=S)(OC)OC)c1ccccc1 (configuration not stated),-19.6%,·,·,·,3.55µM*
Brc1c(NC2=NCCN2)ccc2nccnc12,-5.2%,·,·,·,44.7µM*
CCOc1ccc(N2C(=O)NC(=O)/C(=C/c3cnc(SC)nc3)C2=O)cc1,-3.0%,10.6µM*,-18.2%,-6.7%,39.8µM*
Cc1[nH]n(-c2ccccc2)c(=O)c1C(C[N+](=O)[O-])c1ccccc1Cl (configuration not stated),-20.0%,15µM*,?,5.9%,-19.7%
CN1C2CCC1CC(OC(=O)c1ccc(Cl)cc1)C2 (configuration not stated),-10.2%,26.7µM*,1.0%,-4.6%,-6.9%
COc1c(/C=C2/C(=O)NC(=O)N(C)C2=O)c(CCN(C)C(=O)c2ccccc2)cc2c1OCO2,-0.2%,26.7µM*,-19.4%,-3.7%,-22.5%
Cc1noc(C(=O)Nc2sc3c(c2C#N)CCC3)c1Cl,-15.3%,23.8µM*,-6.8%,-7.4%,-5.2%
Cc1[nH]n(-c2ccccc2)c(=O)c1C(c1ccc([N+](=O)[O-])cc1)c1c(C)[nH]n(-c2ccccc2)c1=O,-0.6%,7.52µM*,?,-4.1%,?
O=C1NC(=O)C(=C/C=C/c2coc3ccc(Br)cc3c2=O)C(=O)N1,-9.0%,·,·,·,·
COCCNC(=O)Cn1cc(C(=O)c2ccccc2F)c2ccccc21,-16.1%,29.9µM*,-4.0%,-2.0%,?
COc1ccc(/C=C2/C(=O)N(c3ccccc3)N=C2C)cc1,·,3.77µM*,-20.0%,-5.3%,89.1µM*
CCN1C[C@@]2(COC)CCC(OC)[C@]34C5C[C@]6(O)[C@@H](OC)C[C@](OC(C)=O)(C([C@H](OC)C23)[C@H]14)C5[C@H]6OC(=O)c1ccc(OC)cc1 (some centres not stated),-7.9%,·,·,·,10.6%
CC(C)C[C@H]1C(=O)N2CCC[C@@H]2[C@@]2(O)O[C@](NC(=O)[C@@H]3C=C4c5cccc6[nH]cc(c56)C[C@@H]4N(C)C3)(C(C)C)C(=O)N12,-12.0%[21.4 µM],·,·,·,?
CN1CC(C(=O)c2ccc(Cl)cc2)C(c2ccc(Cl)cc2Cl)C1 (configuration not stated),5.6%,5.4%,-20.2%,2.2%,-8.9%
CCC1CN2CCC1CC2C(O)c1ccnc2ccc(OC)cc12 (configuration not stated),-6.5%,·,·,·,2.8%
CN1CCC[C@@H]1c1cccnc1,?,·,·,·,4.4%
Cc1cccn2c(=O)c(/C=C(\C#N)c3nc4ccccc4s3)c(Oc3ccc(F)cc3)nc12,-1.3%,·,-7.2%,·,?
CN(CC(=O)O)C(=O)[C@H](Cc1ccccc1)NC(=O)[C@@H](CCCN=C(N)N)NC(=O)[C@@H](N)Cc1ccc(O)cc1,-19.3%,·,·,·,0.9%
Cc1cc2c(C(C)C)c(O)c(O)c(C=O)c2c(O)c1-c1c(C)cc2c(C(C)C)c(O)c(O)c(C=O)c2c1O,7.94µM*,·,·,·,6.31µM*
CCC(C)NC(=O)c1c(N)n(CCCOC)c2nc3ccccc3nc12 (configuration not stated),-12.8%,-8.6%,31.6µM*,-5.0%,-25.1%
CCC(C)C(=O)OC1C2CC3=C4CC(=O)OC(c5ccoc5)[C@]4(C)CCC3[C@@](C)(C2=O)C(CC(=O)OC)C1(C)C (some centres not stated),-1.2%,·,·,·,39.8µM*
O=C1C=C2C(=CCOC2O)O1 (configuration not stated),7.8%,·,·,·,12.6µM*
CCCCCCCCCCCCCCCCOC[C@@H](O)COP(=O)([O-])OCC[N+](C)(C)C,-2.9%,·,·,·,4.5%
COc1cc(CC(=O)OCC2=C[C@H]3[C@@H]4C(C)(C)[C@]4(OC(C)=O)[C@H](OC(=O)Cc4ccccc4)[C@@H](C)[C@]3(O)[C@@H]3C=C(C)C(=O)[C@@]3(O)C2)ccc1O,-15.0%,·,·,·,-9.9%
CN[C@@H](Cc1c[nH]c2ccccc12)C(=O)O,17.4%[0.501 µM],·,·,·,-1.6%
SMILES,GCN5L2 inh,PLK1 PBD block,USP1-UAF1 inh,TSG101-PTAP inh,VDR inhibitor
COCCNC(=O)Cn1cc(C=C2C(=O)NC(=O)NC2=O)c2ccccc21,-0.4%,6.7µM*,-1.1%,?,-10.5%
COc1ccc(CN2C(=O)NC(=O)/C(=C/c3ccoc3)C2=O)cc1,?,2.38µM*,-18.5%,-2.3%,-17.6%
CC(C)(C)OC(=O)N1CC[C@H]1COc1cnc[c]([Sn]([CH3])([CH3])[CH3])c1,-1.5%[12.7 µM],·,·,·,6.1%
CCN1C[C@]2(COC)CC[C@H](OC)[C@@]34C5C[C@@H]6[C@@H](OC)C[C@@]7(OCO[C@@]7([C@@H](O)C23)[C@@H]14)C5[C@H]6OC (some centres not stated),17.0%,·,·,·,3.3%
Cn1cc(C=C2C(=O)NC(=O)NC2=O)c2ccccc21,-21.3%,23.8µM*,28.2µM*,-6.6%,-7.2%
COc1ccc(N2C(=O)NC(=O)/C(=C\c3ccccc3[N+](=O)[O-])C2=O)cc1,3.0%,11.9µM*,-22.3%,-3.6%,50.1µM*
CC[C@H](C)[C@H](NC(=O)[C@H](CCCN=C(N)N)NC(=O)[C@H](CCCN=C(N)N)NC(=O)[C@H](CC(C)C)NC(=O)[C@H](Cc1ccccc1)NC(=O)CNC(=O)CNC(=O)[C@@H](N)Cc1ccc(O)cc1)C(=O)N[C@@H](CCCN=C(N)N)C(=O)N1CCC[C@H]1C(=O)N[C@@H](CCCCN)C(=O)N[C@@H](CC(C)C)C(=O)N[C@@H](CCCCN)C(=O)O,5.2%,·,·,·,3.4%
COc1ccccc1CNC(=O)CCC1N=C2c3ccccc3N=C(SCc3cccc(Cl)c3)N2C1=O (configuration not stated),-0.6%,·,?,·,-14.5%
O=C1OC(c2cc(I)c(O)c(I)c2)(c2cc(I)c(O)c(I)c2)c2ccccc21,8.91µM*,·,·,·,20µM*
CC1CCCCN1C(=O)Cn1cc(C=C2C(=O)N(C)C(=O)N(C)C2=O)c2ccccc21 (configuration not stated),1.4%,16.8µM*,?,-2.7%,-9.1%
COc1ccc(CN2CCCC(C(=O)c3ccc(Cl)cc3)C2)c(OC)c1 (configuration not stated),-7.3%,23.8µM*,-17.9%,-1.9%,?
Cc1ccc(-c2nn(Cc3ccccc3)cc2C=O)cc1,-5.3%,-9.8%,?,-0.5%,2.0%
C=C1C(=O)OC2CC3(C)OC3CCC(C)=CC(OC(C)=O)C12 (configuration not stated),·,-27.1%,-18.0%,-2.3%,70.8µM*
CN1CCc2cc3c(cc2[C@@H]1O)OCO3,7.94µM*,·,·,·,-5.5%
O=C(N[C@@H]1CN2CCC1CC2)c1cc(Cl)cc2[nH]cnc12,0.9%,·,·,·,12.7%
COC(=O)Cn1cc(C=C2C(=O)N(C)C(=O)N(C)C2=O)c2ccccc21,-3.8%,?,?,-26.0%,-16.6%
CC(C)(O)[C@@H]1[C@H]2OC(=O)[C@@H]1[C@]1(O)C[C@H]3O[C@]34C(=O)O[C@H]2[C@@]14C (tested in a mixture with another compound),-27.8%,·,·,·,-1.2%
O=C1NC(=O)N(Cc2cccs2)C(=O)/C1=C/c1ccc(N2CCOCC2)cc1,-9.8%,2.99µM*,-10.7%,-2.2%,?
COC1C(O)C(C)O[C@@H](OC2CC[C@@]3(C)C4CC[C@]5(C)C(C6=CC(=O)OC6)CC[C@@]5(O)C4CC[C@@H]3C2)C1O (some centres not stated),3.3%,·,·,·,11.9%
COc1ccc(CN2CCCC(C(=O)c3cccc(Cl)c3)C2)cc1 (configuration not stated),-9.9%,-0.8%,-17.4%,1.8%,-0.3%
CCOP(=S)(OCC)O/N=C(\C#N)c1ccccc1Cl,-17.6%,·,·,·,22.4µM*
O=C1NC(=O)N(c2ccccc2)C(=O)/C1=C\c1ccc([N+](=O)[O-])o1,-7.1%,·,·,·,·

# Compound activity deposited in PubChem BioAssay by National Center for Advancing Translational Sciences (NCATS).
